# High-throughput results deposited in PubChem by several laboratories.
# BoNT F protease – inhibitors of Botulinum neurotoxin F light chain protease; AID 588497; Multiplex microsphere protease cleavage assay, flow cytometry; inhibition, % at 10 µM; hit rate 0.22% among 360,000; in the data active = inhibition above about 35%, passing the limit was not always enough; inconclusive = no clear call, values can overlap the other calls
# BoNT A protease – inhibitors of Botulinum neurotoxin A light chain protease; multiplex microsphere protease substrate cleavage, flow cytometry; AID 588499; hit rate 0.17% among 360,000; inhibition, % at 10 µM
# Autofluor counter – compound fluorescence in toxin protease inhibitor counterscreen; compound autofluorescence counterscreen, microsphere flow cytometry; hits give high values; fluorescence intensity (no concentration beside the values); hit rate 3.1% among 360,000; in the data active = fluorescence intensity above about 16000; inconclusive = no clear call, values can overlap the other calls
# MazF activator – increases E. coli MazEF RNase cleavage of RNA; P0AE70; FAM/BHQ RNA-DNA oligo cleavage fluorescence, 5 h; activation, % at 20 µM; hit rate 0.32% among 350,000; AID 504720; in the data active = activation above about 50%
# Anthrax LF inh2 – anthrax lethal factor protease inhibition; P15917; multiplex microsphere protease cleavage assay, LF; inhibition, % at 10 µM; hit rate 0.12% among 360,000; AID 588501
# Target sequence (P15917 whole entry, looked up): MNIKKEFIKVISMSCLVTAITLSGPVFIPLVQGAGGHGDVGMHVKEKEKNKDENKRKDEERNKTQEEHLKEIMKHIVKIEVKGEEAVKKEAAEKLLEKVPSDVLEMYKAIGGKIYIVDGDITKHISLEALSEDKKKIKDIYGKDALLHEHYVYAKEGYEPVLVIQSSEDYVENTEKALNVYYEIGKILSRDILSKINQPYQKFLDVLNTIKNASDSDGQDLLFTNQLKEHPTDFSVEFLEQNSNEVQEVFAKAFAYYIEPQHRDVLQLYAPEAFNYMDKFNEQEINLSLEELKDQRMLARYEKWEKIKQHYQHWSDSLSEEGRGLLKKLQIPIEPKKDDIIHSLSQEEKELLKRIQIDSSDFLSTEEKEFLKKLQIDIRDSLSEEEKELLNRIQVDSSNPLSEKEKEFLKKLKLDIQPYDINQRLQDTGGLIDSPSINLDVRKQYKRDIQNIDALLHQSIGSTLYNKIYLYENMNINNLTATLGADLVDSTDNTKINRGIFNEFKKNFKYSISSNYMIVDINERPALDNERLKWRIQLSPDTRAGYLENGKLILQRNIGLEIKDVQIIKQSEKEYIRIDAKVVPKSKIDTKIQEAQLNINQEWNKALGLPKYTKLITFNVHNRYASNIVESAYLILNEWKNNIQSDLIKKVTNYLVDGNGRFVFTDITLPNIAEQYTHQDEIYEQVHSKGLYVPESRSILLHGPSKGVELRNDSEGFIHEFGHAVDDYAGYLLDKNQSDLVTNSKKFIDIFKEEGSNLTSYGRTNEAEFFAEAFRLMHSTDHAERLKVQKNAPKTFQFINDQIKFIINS
# Hits are given with their value; 0 = inactive; ? = inconclusive; - = no result given. Most compounds without a hit are left out; they make up all but 3.7% or so of the library. Cut-off read from the data, not from the text of the source, unless noted: active = inhibition above about 30%; inconclusive = no clear call, values can overlap the other calls; inactive = below that.
SMILES,BoNT F protease,BoNT A protease,Autofluor counter,MazF activator,Anthrax LF inh2
C=CCOc1c(CNc2ccc(C(=O)O)cc2)cccc1OC,0,0,0,0,0
CCCCCCn1c(SCC(=O)Nc2cc(C)on2)nc2ccccc2c1=O,0,0,16827,0,0
Cc1ccc(Cl)cc1N(Cc1ccc(C(=O)NCc2cccnc2)cc1)S(=O)(=O)c1ccccc1,0,?,22366,0,0
CCN(CC)C(c1ccc(F)cc1)c1nnnn1C1CCCCC1 (stereo not drawn),0,0,21991,0,0
CC1CCC(=NNS(=O)(=O)c2ccc([N+](=O)[O-])cc2)CC1 (stereo not drawn),0,0,0,110,0
CC(C)CC(=O)Nc1ccc(F)c(Cl)c1,?,?,?,0,?
Cc1ccc(NC(=O)c2cc(=O)c3ccccc3o2)cc1,0,0,21364,0,0
CCN1/C(=C/c2ccc3cc(C)ccc3[n+]2CC)Sc2ccc3sccc3c21,0,49.2,0,0,0
COC(=O)[C@]12CCCCC=C1N(CCC1=CCCCC1)C(=O)[C@H](CC(=O)NCc1ccccc1)C2,0,0,0,-,0
O=c1[nH]nc(Cc2ccc(Cl)cc2Cl)c2ccccc12,0,0,0,0,0
CCc1ccc(CN2CCN(c3ncccn3)CC2)cc1,44,0,0,0,0
COC(=O)c1ccc(/C=C/C(=O)c2ccc(OC)cc2)cc1,0,0,22281,0,0
CCOC(=O)C(N=Nc1nn[nH]n1)C(C)=O (stereo not drawn),0,0,0,0,0
CCOC(=O)c1c(NC(=O)c2ccccc2Br)sc2c1CCc1ccccc1-2,0,?,22027,0,0
CCOC(=O)c1cc(C#N)c(NCc2ccccc2)nc1C,0,0,0,0,0
CN(C)C(=O)c1cccc(-c2cnc3cccnn23)c1,0,0,0,-,0
O=S(=O)(c1ccc(F)cc1)N1CCN(c2ccccc2)CC1,0,0,20200,0,0
CC(C)(C)OC(=O)N1CCC[C@@H]1C(=O)N1CCC(C(=O)O)CC1,0,0,0,0,0
Cn1c(N)c(C(=O)N2CCN(c3ccccc3)CC2)c(=O)n(C)c1=O,0,0,0,0,0
Cn1ncc([N+](=O)[O-])c1C(=O)Nc1ccccc1C#N,0,0,0,0,0
O=c1[nH]c2cc3c(cc2cc1C(c1nnnn1Cc1ccccc1)N1CCN2CCCC2C1)OCCO3 (stereo not drawn),0,0,0,0,0
CCN(CC)Cc1cc(C(C)=O)ccc1OCC(C)C,0,0,16228,0,0
COc1cc(OC)c(C2=NOC(C(=O)N3CCCc4ccccc43)C2)cc1Cl (stereo not drawn),0,0,23619,0,0
Cc1ccn(-c2ccc([N+](=O)[O-])cc2)n1,0,0,20585,0,0
C=CCc1cc(C=O)cc(OC)c1OCc1c(Cl)cccc1Cl,0,?,24171,0,0
SMILES,BoNT F protease,BoNT A protease,Autofluor counter,MazF activator,Anthrax LF inh2
O=C(Nc1ccc(F)c(F)c1)C1CCN(S(=O)(=O)c2cccs2)CC1,0,0,0,0,0
CCOC(=O)c1c(-c2cccc([N+](=O)[O-])c2)cn2ccccc12,0,0,0,0,0
O=C(/C=C/c1ccccc1)NCCC1=CCCCC1,0,0,0,0,0
CC1(C(=O)NCc2ccc3c(c2)OCO3)CCN1C(=O)Cc1ccc(Cl)cc1Cl (stereo not drawn),0,0,0,-,0
O=C(O)CSc1ncnc2sc3c(c12)CCCC3,0,0,0,0,0
Cc1nc(NC(=O)c2cc(-n3cnnc3)ccc2Cl)ccc1Br,0,0,21255,0,0
C=CCn1c(-c2cccn(Cc3ccccc3)c2=O)n[nH]c1=S,0,0,21465,0,0
CCCC(=O)N1CCCC(c2cc(C(=O)NCc3cccnc3)no2)C1 (stereo not drawn),0,0,0,-,0
N#CCCn1cc(/C=C(\C#N)c2nc3ccccc3s2)c(-c2ccc(F)cc2)n1,0,0,0,53,0
O=C(/C=C/c1ccccc1)CC(=O)c1ccccc1O,0,0,0,55,0
CN1CCN(C2OC(=O)c3ccccc32)CC1 (stereo not drawn),0,0,17143,0,0
O=C(CN1C(=O)COc2ccccc21)NCc1ccc(C(=O)O)cc1,0,0,22844,0,0
Cc1ccc2cc(CN(CCCN3CCOCC3)C(=O)NC3CCCCC3)c(=O)[nH]c2c1C,0,0,0,0,0
Cc1nnc(SCc2cccc(CSc3nnc(C)s3)c2)s1,0,0,0,0,0
CC(C)(C)c1ccc(OCCCn2ccnc2)cc1,0,0,0,0,0
CCOC(=O)CSc1nc(-c2ccccc2)nc2ccccc12,0,0,21864,0,0
Cc1ccc(NS(=O)(=O)c2ccc(C(=O)N3CCN(S(=O)(=O)c4ccccc4)CC3)cc2)cc1,0,0,?,0,0
COc1cc(NC(=O)N2CCc3nc(Nc4cc(Cl)cc(Cl)c4)ncc3C2)cc(OC)c1OC,0,0,0,-,0
CCc1cc(/C(Cc2cscn2)=N\O)c(O)cc1O,0,0,0,0,0
N#C/C(=C\c1ccc([N+](=O)[O-])cc1)c1nc(C2CC2)cs1,0,0,0,338,0
CCc1ccc(NC(=O)C(CC)Sc2nc3cc4c(cc3c(=O)n2Cc2ccco2)OCO4)cc1 (stereo not drawn),0,?,20624,0,0
CCn1c(=O)c(C(=O)NCc2ccccc2)c(O)c2ccccc21,0,0,0,0,47.9
CCOC(=O)c1cc(CC)sc1NC(=O)c1ccc(N2CCOCC2)c([N+](=O)[O-])c1,0,0,19127,0,0
N#C/C(=C\c1ccccc1[N+](=O)[O-])c1nc(C2CC2)cs1,0,0,0,0,0
Cc1cc(S(=O)(=O)NCc2ccc(S(N)(=O)=O)cc2)c(C)s1,0,0,21825,0,0
SMILES,BoNT F protease,BoNT A protease,Autofluor counter,MazF activator,Anthrax LF inh2
CCOC(=O)C1(C)CCCN1C(=O)c1snnc1C (stereo not drawn),0,0,0,-,0
O=C(Nc1ccc2c(c1)OCO2)Nc1ccccn1,0,0,0,0,0
Cn1c(SCC(=O)NCc2ccccc2)nnc1-c1ccc(NC(=O)CCc2ccccc2)cc1,0,0,0,0,0
Cc1ccc(O)c(-c2cc(C(F)(F)F)[nH]n2)c1,0,?,21889,0,0
CC(C)C[C@@H]1CN(CCCC[C@H]2CNC(=O)C(=O)N2CCC2CCCCC2)C(=O)C(=O)N1CC1CCCCC1,0,0,0,-,0
O=C(CSc1ncn[nH]1)Nc1ccccc1Sc1ccccc1,0,?,23235,0,0
CCCC(=O)Nn1cnc2c(c1=O)C1(CCCC1)Cc1ccccc1-2,0,0,0,0,0
CCC(Oc1ccccc1F)C(=O)Nc1ccc2c(c1)n(C)c(=O)n2C (stereo not drawn),38.2,0,0,0,0
